# Experimental data from PubChem BioAssay (EPA / NIEHS).
# Results filed as inconclusive are left out. Activity calls are given as the source filed them. The calls were made as follows, unless noted: active = hit-call score of the fitted dose curve at least 0.9, where 1 is the maximum; inactive = score below 0.9.
# Legend:
# [1] = BSK_BT_PBMCCytotoxicity: PBMC Cytotoxicity Assessment in the BioMAP Diversity Plus: BT Assay (AID 2284225); details: primary human B cells with PBMC;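 also: PBMC viability measured by Alamar Blue dye reduction fluorescence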
# How it was run: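 75,000 cells/well; cpd 1 h → SEB + TSST-1 (20 ng/mL final each) → 90 h → Alamar Blue 6 h → fluor. 546/580 nm. DMSO = neg. control/baseline.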
# [2] = read-out: Secreted IgG (sIgG), gene 3500; assay: BSK_BT_sIgG: BioMAP Diversity Plus: BT Assay for Secreted IgG (sIgG) Biomarker Activity (AID 2284226); details: primary human B cells with PBMC
# How it was run: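 Secreted IgG from a human primary B cell–PBMC co-culture was measured by ELISA 24 hours after dosing, with DMSO defining baseline activity.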
# [3] = BSK_BT_Bcell_Proliferation: Viability Assessment in the BioMAP Diversity Plus: BT Assay for B cell Proliferation (AID 2284227); details: primary human B cells with PBMC
# How it was run: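 Using a human primary B cell–PBMC co-culture, the assay measures total protein by sulforhodamine B absorbance as a gauge of proliferation after 72 h. Analysis followed the positive fitting direction with DMSO as baseline.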
# [4] = read-out: Interleukin 6 (IL6), IL6 (gene 3569); assay: BSK_BT_xIL6: BioMAP Diversity Plus: BT Assay for Interleukin 6 (IL6) Biomarker Activity (AID 2284228); details: primary human B cells with PBMC
# How it was run: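 IL-6 secretion measured (Luminex xMAP) in human primary B cell + PBMC co-culture at 24 h of chemical exposure; DMSO served as negative control and activity baseline, with curves fitted for increase.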
# [5] = read-out: Interleukin 17A (IL17A), IL17A (gene 3605); assay: BSK_BT_xIL17A: BioMAP Diversity Plus: BT Assay for Interleukin 17A (IL17A) Biomarker Activity (AID 2284229); details: primary human B cells with PBMC
# How it was run: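 Human primary B cells plus PBMC, treated 24 h with chemicals; supernatant IL-17A quantified on Luminex xMAP beads. Gain of signal over DMSO control scored as activity.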
# [6] = read-out: Tumor necrosis factor (Homo sapiens) (UniProt P01375); assay: BSK_BT_xTNFa: BioMAP Diversity Plus: BT Assay for Tumor necrosis factor alpha (TNF-alpha) Biomarker Activity (AID 2284230); details: primary human B cells with PBMC
# How it was run: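 Endpoint derived in the positive direction versus DMSO vehicle. Cells: B cells together with PBMC, exposed 24 h before TNF-alpha in the medium was read on the Luminex xMAP platform.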
# [7] = read-out: Vascular cell adhesion molecule 1 (VCAM1), VCAM1 (gene 7412); assay: BSK_MyoF_VCAM1: BioMAP Diversity Plus: MyoF Assay for Vascular cell adhesion molecule 1 (VCAM1) Biomarker Activity (AID 2284231); details: primary human lung fibroblasts
# How it was run: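 VCAM-1 levels, lung fibroblasts, ELISA, 24 h exposure, increase scored relative to DMSO.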
# [8] = read-out: Collagen I, COL1A1 (gene 1277); assay: BSK_MyoF_CollagenI: BioMAP Diversity Plus: MyoF Assay for Collagen I Biomarker Activity (AID 2284238); details: primary human lung fibroblasts
# How it was run: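 Measured by ELISA: Collagen I from human lung fibroblasts 24 h after compound addition, analysed for signal gain with DMSO as baseline; overt toxicity read from SRB staining of parallel cultures at the same time.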
# [9] = read-out: Collagen III, COL3A1 (gene 1281); assay: BSK_MyoF_CollagenIII: BioMAP Diversity Plus: MyoF Assay for Collagen III Biomarker Activity (AID 2284239); details: primary human lung fibroblasts
# How it was run: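 Multiplexed cell assay in lung fibroblasts, harvested at 24 h post-dose. Collagen III detected by ELISA, with positive-direction fitting relative to DMSO vehicle.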
# [10] = read-out: Interleukin 17F (IL17F), IL17F (gene 112744); assay: BSK_BT_xIL17F: BioMAP Diversity Plus: BT Assay for Interleukin 17F (IL17F) Biomarker Activity (AID 2284243); details: primary human B cells with PBMC
# How it was run: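 Luminex readout of IL-17F secretion, 24 h; cells: human B cells with PBMC; positive-direction analysis, DMSO control.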
# [11] = read-out: Actin alpha 1 (ACTA1), ACTA1 (gene 58); assay: BSK_MyoF_ACTA1: BioMAP Diversity Plus: MyoF Assay for Actin alpha 1 (ACTA1) Biomarker Activity (AID 2284244); details: primary human lung fibroblasts
# How it was run: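 Measured by ELISA: alpha-smooth muscle actin in human primary lung fibroblasts 24 h after dosing, with DMSO as baseline and upward signal change as the fitted direction.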
# [12] = CCTE_Mundy_HCI_Cortical_Synap_Neur_Matur_CellBodySpotCount: CCTE's Synaptogenesis and Neurite Maturation Assay in rat cortical cells for Cell Body Spot Count, Mundy Lab (AID 2284223)
# How it was run: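 Chemicals were applied to AraC-treated rat primary cortical cells at DIV 7 and measured at DIV 12. Fixed cells were labelled for MAP2, synaptophysin and nuclei, and high-content imaging gave cell body synaptophysin spot counts per neuron relative to DMSO.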
# [13] = CCTE_Mundy_HCI_hNP1_Pro_ResponderAvgInten: CCTE's Proliferation Assay in human neuroprogenitor cells, Mundy Lab (AID 2284224; active = hit-call score of the fitted dose curve at least 0.9, where 1 is the maximum;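 also: human neural progenitor cells hNP1 derived from WA09 embryonic stem cells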)
# How it was run: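 Human neuroprogenitors (hNP1, WA09 lineage) receive test chemical after 40 to 44 hours of attachment. A four-hour BrdU pulse begins twenty hours later, followed by fixation and high content imaging; signal is referenced to DMSO controls.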
# [14] = UKN2_HCS_IMR90_cell_viability: Viability Assessment in the University of Konstanz (UKN) Leist Lab Neural Crest Cell Migration Assay in human induced IMR90 Pluripotent Stem Cells (UKN2) (AID 2284233);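 also: viability of neural crest cells differentiated from IMR90 iPSC measured by calcein-AM fluorescence imaging; cells exposed to compound for 24 h after a 24 h migration phase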
# How it was run: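 iPSC-derived (IMR90) neural crest cells seeded around silicone stoppers on PLO/laminin/fibronectin; after 24 h migration in N2-S with EGF/FGF, chemical added for 24 h. Calcein-AM/Hoechst stained 30 min, high-content imaged; bidirectional fit versus DMSO.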
# [15] = CCTE_Mundy_HCI_Cortical_NOG_NeuronCount: CCTE's Neurite Outgrowth Assay in rat cortical cells for Neuron Count, Mundy Lab (AID 2284236; active = hit-call score of the fitted dose curve at least 0.9, where 1 is the maximum;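 also: neurons counted by imaging betaIII-tubulin and Hoechst stained cortical cells; cells exposed to compound for about 48 hours before fixation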)
# How it was run: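 Read-out: neuron number by high-content imaging of betaIII-tubulin (Alexa Fluor-488) and Hoechst-labelled rat primary cortical cells.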
# [16] = CCTE_Mundy_HCI_Cortical_NOG_BPCount: CCTE's Neurite Outgrowth Assay in rat cortical cells for Branch Point Count, Mundy Lab (AID 2284237);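 as to AC50: branch points counted about two days after chemical exposure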
# How it was run: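 Measured 50.33 h after dosing, this morphology endpoint uses rat primary cortical cultures labelled for betaIII-tubulin. Branch points are quantified by high-content imaging, with DMSO as negative control and baseline.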
# [17] = CCTE_Mundy_HCI_hNP1_Casp3_7: CCTE's Caspase-Glo 3/7 Assay in human neuroprogenitor cells for Apoptosis, Mundy Lab (AID 2284240)
# How it was run: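 Neuroepithelial-lineage stem cells from WA09 embryonic cells were treated with chemicals after 40–44 h of culture. Twenty-four hours later, caspase-3/7 activation was detected luminescently after a 30 min room-temperature reagent step, with DMSO as baseline.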
# [18] = CCTE_Mundy_HCI_hNP1_CellTiter: CCTE's Cell Titer-Glo 2 Assay in human neuroprogenitor cells for Viability, Mundy Lab (AID 2284241; active = hit-call score of the fitted dose curve at least 0.9, where 1 is the maximum)
# How it was run: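 Measures ATP content in human neural progenitors derived from WA09 embryonic cells. Read-out at 26.5 hours after dosing, with DMSO serving as the negative control and baseline.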
# [19] = CCTE_Mundy_HCI_Cortical_Synap_Neur_Matur_NeuronCount: CCTE's Synaptogenesis and Neurite Maturation Assay in rat cortical cells for Neuron Count, Mundy Lab (AID 2284242; active = hit-call score of the fitted dose curve at least 0.9, where 1 is the maximum;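 also: neuron number from Hoechst nuclei and MAP2 staining by high-content imaging; hits reduce neuron count versus DMSO baseline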)
# How it was run: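 Imaging-based neuron count in rat cortical cultures after chemical exposure from DIV 7 to DIV 12, with AraC added at DIV 5. Activity is fitted relative to DMSO.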
# Tumor necrosis factor (Homo sapiens), sequence (P01375 whole entry, looked up): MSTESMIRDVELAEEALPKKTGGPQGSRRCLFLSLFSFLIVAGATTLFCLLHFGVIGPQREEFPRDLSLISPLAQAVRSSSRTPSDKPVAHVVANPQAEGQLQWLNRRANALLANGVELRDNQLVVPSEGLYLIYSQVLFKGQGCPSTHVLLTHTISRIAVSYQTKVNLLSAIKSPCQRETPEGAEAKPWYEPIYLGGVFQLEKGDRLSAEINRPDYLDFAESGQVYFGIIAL
smiles,measurement,setting,value
O=C(O)COc1cc(Cl)c(Cl)cc1Cl,outcome,[1],inactive
same,outcome,[2],inactive
same,outcome,[3],inactive
same,outcome,[4],inactive
same,outcome,[5],inactive
same,outcome,[6],inactive
same,outcome,[7],inactive
same,outcome,[8],inactive
same,outcome,[9],inactive
same,outcome,[10],inactive
same,outcome,[11],inactive
CC(C)(C)c1cc([N+](=O)[O-])cc(C(C)(C)C)c1O,AC50,[1],26.2 µM (active)
same,AC50,[2],2.8 µM (active)
same,AC50,[3],13.3 µM (active)
same,outcome,[4],inactive
same,AC50,[5],13.4 µM (active)
same,AC50,[6],14.8 µM (active)
same,outcome,[7],inactive
same,outcome,[8],inactive
same,AC50,[9],0.0556 µM (active)
same,AC50,[10],13 µM (active)
same,outcome,[11],inactive
Oc1c(Br)cc(Br)cc1Br,outcome,[1],inactive
same,outcome,[2],inactive
same,outcome,[3],inactive
same,outcome,[4],inactive
same,outcome,[5],inactive
same,outcome,[6],inactive
same,AC50,[7],15.4 µM (active)
same,AC50,[8],29.9 µM (active)
same,outcome,[9],inactive
same,outcome,[10],inactive
same,outcome,[11],inactive
CCOC(=O)C(SP(=S)(OC)OC)c1ccccc1 (centres undefined),outcome,[1],inactive
same,outcome,[2],inactive
same,outcome,[3],inactive
same,outcome,[4],inactive
same,outcome,[5],inactive
same,outcome,[6],inactive
same,outcome,[7],inactive
same,outcome,[8],inactive
same,outcome,[9],inactive
same,outcome,[10],inactive
same,AC50,[11],20 µM (active)
OC(Cc1ccccc1Cl)(Cn1[nH]cnc1=S)C1(Cl)CC1 (centres undefined),outcome,[12],inactive
same,AC50,[13],31.6 µM (active)
same,outcome,[1],inactive
same,AC50,[2],23.8 µM (active)
same,outcome,[3],inactive
same,outcome,[4],inactive
same,outcome,[5],inactive
same,outcome,[6],inactive
same,AC50,[7],30.1 µM (active)
same,AC50,[14],63.1 µM (active)
same,outcome,[15],inactive
same,AC50,[16],50 µM (active)
same,AC50,[8],31.4 µM (active)
same,AC50,[9],30.5 µM (active)
same,AC50,[17],91 µM (active)
same,outcome,[18],inactive
same,AC50,[19],83.8 µM (active)
same,outcome,[10],inactive
same,AC50,[11],25.3 µM (active)
CS(=O)(=O)c1ccc(C(=O)C2C(=O)CCCC2=O)c(Cl)c1COCC(F)(F)F,outcome,[12],inactive
same,outcome,[15],inactive
same,outcome,[16],inactive
same,outcome,[17],inactive
same,outcome,[18],inactive
O=c1oc2ccccc2c(O)c1C(CC(O)c1ccc(-c2ccc(Br)cc2)cc1)c1ccccc1 (centres undefined),outcome,[1],inactive
same,AC50,[2],20.8 µM (active)
same,outcome,[3],inactive
same,outcome,[4],inactive
same,outcome,[5],inactive
same,outcome,[6],inactive
same,AC50,[7],6.21 µM (active)
same,AC50,[8],1.94 µM (active)
same,AC50,[9],2.53 µM (active)
same,outcome,[10],inactive
same,AC50,[11],2.76 µM (active)
